Assay results from PMC11006913.

Target: HOXA4 (Homo sapiens, UniProt Q00056 201-287, W262R)
Test: PBM; 200 nM protein, PBS
Settings: dsDNA, one strand shown

Chain of HOXA4 (Q00056 201-287 W262R): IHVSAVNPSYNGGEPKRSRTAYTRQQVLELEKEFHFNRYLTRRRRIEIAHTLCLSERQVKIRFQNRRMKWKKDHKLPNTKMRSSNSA

Row | Sequence | binding signal
1 | CTAATCTA | 10.3 upbm affinity estimate (log intensity, higher = more binding, comparable within an allelic series)
2 | AACGAATT | 10.3 upbm affinity estimate (log intensity, higher = more binding, comparable within an allelic series)
3 | AATCCCCC | 9.83 upbm affinity estimate (log intensity, higher = more binding, comparable within an allelic series)
4 | ACCCGTAG | 9.8 upbm affinity estimate (log intensity, higher = more binding, comparable within an allelic series)
5 | AGGGGGCA | 9.67 upbm affinity estimate (log intensity, higher = more binding, comparable within an allelic series)
6 | AGCTCCCC | 9.71 upbm affinity estimate (log intensity, higher = more binding, comparable within an allelic series)
7 | CCGGCACG | 9.89 upbm affinity estimate (log intensity, higher = more binding, comparable within an allelic series)
8 | CAATTTAG | 10.5 upbm affinity estimate (log intensity, higher = more binding, comparable within an allelic series)
9 | AACATTAG | 10.2 upbm affinity estimate (log intensity, higher = more binding, comparable within an allelic series)
10 | GAGTAATA | 10.3 upbm affinity estimate (log intensity, higher = more binding, comparable within an allelic series)
11 | ATAAATCG | 10.2 upbm affinity estimate (log intensity, higher = more binding, comparable within an allelic series)
12 | GACCCCCC | 9.49 upbm affinity estimate (log intensity, higher = more binding, comparable within an allelic series)
13 | ACCCTAGG | 9.88 upbm affinity estimate (log intensity, higher = more binding, comparable within an allelic series)
14 | AGGAGTCC | 9.98 upbm affinity estimate (log intensity, higher = more binding, comparable within an allelic series)
15 | GAAAACGA | 10.1 upbm affinity estimate (log intensity, higher = more binding, comparable within an allelic series)
16 | CCTGCTCC | 9.98 upbm affinity estimate (log intensity, higher = more binding, comparable within an allelic series)
17 | GGACTCCC | 9.88 upbm affinity estimate (log intensity, higher = more binding, comparable within an allelic series)
18 | CACGGTGC | 9.98 upbm affinity estimate (log intensity, higher = more binding, comparable within an allelic series)
19 | CATGATTA | 10.4 upbm affinity estimate (log intensity, higher = more binding, comparable within an allelic series)
20 | CCCCGACC | 9.87 upbm affinity estimate (log intensity, higher = more binding, comparable within an allelic series)

Row | Sequence | binding signal
21 | AGTCCTTC | 9.96 upbm affinity estimate (log intensity, higher = more binding, comparable within an allelic series)
22 | CCACGCCC | 9.84 upbm affinity estimate (log intensity, higher = more binding, comparable within an allelic series)
23 | CCTCCGTC | 9.85 upbm affinity estimate (log intensity, higher = more binding, comparable within an allelic series)
24 | CCTCCAGC | 9.79 upbm affinity estimate (log intensity, higher = more binding, comparable within an allelic series)
25 | CAGGGGGA | 9.68 upbm affinity estimate (log intensity, higher = more binding, comparable within an allelic series)
26 | AGGGCGAG | 9.83 upbm affinity estimate (log intensity, higher = more binding, comparable within an allelic series)
27 | AATTGTTC | 10.4 upbm affinity estimate (log intensity, higher = more binding, comparable within an allelic series)
28 | CCAGCCGG | 9.8 upbm affinity estimate (log intensity, higher = more binding, comparable within an allelic series)
29 | CAATCACG | 10.3 upbm affinity estimate (log intensity, higher = more binding, comparable within an allelic series)
30 | CCTGGGCG | 9.75 upbm affinity estimate (log intensity, higher = more binding, comparable within an allelic series)
31 | CTCCCACC | 9.83 upbm affinity estimate (log intensity, higher = more binding, comparable within an allelic series)
32 | CTCATCTA | 10.3 upbm affinity estimate (log intensity, higher = more binding, comparable within an allelic series)
33 | GTCTATAA | 10.4 upbm affinity estimate (log intensity, higher = more binding, comparable within an allelic series)
34 | TGATGACA | 10.2 upbm affinity estimate (log intensity, higher = more binding, comparable within an allelic series)
35 | ACGTTTAG | 10.2 upbm affinity estimate (log intensity, higher = more binding, comparable within an allelic series)
36 | CCAGCGGG | 9.83 upbm affinity estimate (log intensity, higher = more binding, comparable within an allelic series)
37 | AGTAATTC | 10.4 upbm affinity estimate (log intensity, higher = more binding, comparable within an allelic series)
38 | CCTTCCCG | 9.88 upbm affinity estimate (log intensity, higher = more binding, comparable within an allelic series)
39 | CAGACCTC | 9.86 upbm affinity estimate (log intensity, higher = more binding, comparable within an allelic series)
40 | CACACCGG | 9.76 upbm affinity estimate (log intensity, higher = more binding, comparable within an allelic series)
